Experimental data published in paper PMC7862700, “An all-to-all approach to the identification of sequence-specific readers for epigenetic DNA modifications on cytosine”.

Legend:
Assay in all cases: DAPPL (digital affinity profiling via proximity ligation, sequencing); 10 mM Tris-HCl pH 7.5, 50 mM NaCl, 1 mM DTT, 4% glycerol, room temperature, 30 min; GST-TFs on glutathione beads, 16-mer random dsDNA library, 0.1% formaldehyde crosslink after washing; high values mean tight binding
Conditions in all cases: protein: recombinant; tags: N-terminal GST; dsDNA, one strand shown
ERF = target: T1, ERF (Homo sapiens, UniProt P50548 1-548)
T1 sequence: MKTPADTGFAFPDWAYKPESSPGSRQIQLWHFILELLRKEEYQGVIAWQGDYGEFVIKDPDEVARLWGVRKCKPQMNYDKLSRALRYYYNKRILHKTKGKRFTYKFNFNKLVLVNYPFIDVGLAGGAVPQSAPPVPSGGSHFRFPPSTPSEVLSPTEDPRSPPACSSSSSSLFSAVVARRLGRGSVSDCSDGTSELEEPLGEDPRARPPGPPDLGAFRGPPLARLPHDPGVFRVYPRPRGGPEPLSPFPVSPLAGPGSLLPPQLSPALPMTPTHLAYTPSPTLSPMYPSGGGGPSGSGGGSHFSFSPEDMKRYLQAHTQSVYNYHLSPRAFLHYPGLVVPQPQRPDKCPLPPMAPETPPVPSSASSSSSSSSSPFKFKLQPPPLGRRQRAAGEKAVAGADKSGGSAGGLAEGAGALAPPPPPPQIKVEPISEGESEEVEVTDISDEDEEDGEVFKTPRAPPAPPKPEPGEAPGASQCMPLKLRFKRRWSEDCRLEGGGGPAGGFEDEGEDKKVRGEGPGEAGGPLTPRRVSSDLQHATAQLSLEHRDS
How it was run: (§1)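 Human transcription factors carrying a GST fusion were produced in yeast, bound to glutathione beads, tagged with DNA barcodes and pooled together with a tag-only sample. Each pool was held with 200 nmole of a random double-stranded 16-mer DNA library in Tris/NaCl/DTT/glycerol buffer for 30 min at room temperature, then washed, crosslinked in 0.1% formaldehyde, proximity-ligated with BsaI/T4 ligase (1 h, 37 °C), PCR-amplified and sequenced on an Illumina NextSeq500. Binding signal is the read frequency of each hexamer for a given factor divided by its frequency in the tag-only sample.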

ETV3L = target: T2, ETV3L (Homo sapiens, UniProt Q6ZN32 1-361)
T2 sequence: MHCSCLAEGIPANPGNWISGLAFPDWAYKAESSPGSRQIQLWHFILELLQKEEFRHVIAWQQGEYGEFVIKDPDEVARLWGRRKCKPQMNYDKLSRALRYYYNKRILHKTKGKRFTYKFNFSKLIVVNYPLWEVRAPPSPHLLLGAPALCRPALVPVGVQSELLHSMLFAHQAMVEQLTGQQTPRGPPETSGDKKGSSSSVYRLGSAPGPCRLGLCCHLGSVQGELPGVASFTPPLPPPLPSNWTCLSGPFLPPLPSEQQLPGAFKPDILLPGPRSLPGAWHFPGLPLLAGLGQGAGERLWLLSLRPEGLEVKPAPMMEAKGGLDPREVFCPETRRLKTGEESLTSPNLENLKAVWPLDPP
How it was run: as §1

ETS2 = target: T3, ETS2 (Homo sapiens, UniProt P15036 1-469)
T3 sequence: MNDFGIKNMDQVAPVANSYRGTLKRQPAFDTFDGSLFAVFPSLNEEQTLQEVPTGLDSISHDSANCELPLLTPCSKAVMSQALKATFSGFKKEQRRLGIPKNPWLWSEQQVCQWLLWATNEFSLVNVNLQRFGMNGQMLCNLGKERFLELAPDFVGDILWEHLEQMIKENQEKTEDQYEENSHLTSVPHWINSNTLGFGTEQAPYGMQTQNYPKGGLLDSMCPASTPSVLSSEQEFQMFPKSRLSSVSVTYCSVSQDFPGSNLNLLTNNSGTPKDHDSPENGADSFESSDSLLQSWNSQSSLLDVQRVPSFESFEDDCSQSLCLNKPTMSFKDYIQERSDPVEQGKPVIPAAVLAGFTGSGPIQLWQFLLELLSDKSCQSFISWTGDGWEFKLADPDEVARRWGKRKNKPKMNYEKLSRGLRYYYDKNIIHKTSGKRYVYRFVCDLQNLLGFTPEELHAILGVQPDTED
How it was run: as §1

SPDEF = target: T4, SPDEF (Homo sapiens, UniProt O95238 1-335)
T4 sequence: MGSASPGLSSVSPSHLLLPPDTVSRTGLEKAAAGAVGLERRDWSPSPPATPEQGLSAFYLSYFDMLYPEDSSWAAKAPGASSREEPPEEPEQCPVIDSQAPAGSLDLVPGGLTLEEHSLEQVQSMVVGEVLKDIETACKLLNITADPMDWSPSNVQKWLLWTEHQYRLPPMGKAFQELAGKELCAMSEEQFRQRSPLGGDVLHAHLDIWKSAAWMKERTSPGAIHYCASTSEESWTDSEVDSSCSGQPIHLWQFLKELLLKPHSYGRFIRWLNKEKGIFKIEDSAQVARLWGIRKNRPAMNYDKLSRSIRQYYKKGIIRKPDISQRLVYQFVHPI
How it was run: as §1

ETV7 = target: T5, ETV7 (Homo sapiens, UniProt Q9Y603 1-341)
T5 sequence: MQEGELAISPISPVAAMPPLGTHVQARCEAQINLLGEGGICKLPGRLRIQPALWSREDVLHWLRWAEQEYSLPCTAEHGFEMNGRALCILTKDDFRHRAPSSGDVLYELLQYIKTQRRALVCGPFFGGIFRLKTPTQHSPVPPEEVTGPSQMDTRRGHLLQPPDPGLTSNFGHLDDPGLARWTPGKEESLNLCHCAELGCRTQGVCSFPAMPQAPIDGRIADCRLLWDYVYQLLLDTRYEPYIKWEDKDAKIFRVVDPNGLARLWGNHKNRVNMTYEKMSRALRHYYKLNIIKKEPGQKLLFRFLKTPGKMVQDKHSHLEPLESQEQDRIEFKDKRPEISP
How it was run: as §1

ELF5 = target: T6, ELF5 (Homo sapiens, UniProt Q9UKW6-2 1-255)
T6 sequence: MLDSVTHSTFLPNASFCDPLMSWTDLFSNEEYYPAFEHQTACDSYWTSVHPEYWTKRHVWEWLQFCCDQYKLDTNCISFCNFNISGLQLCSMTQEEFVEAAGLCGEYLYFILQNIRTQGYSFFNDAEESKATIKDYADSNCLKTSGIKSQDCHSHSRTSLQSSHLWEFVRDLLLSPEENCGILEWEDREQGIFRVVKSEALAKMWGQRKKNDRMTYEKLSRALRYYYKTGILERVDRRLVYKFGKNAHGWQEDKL
How it was run: as §1

ETV3 = target: T7, ETV3 (Homo sapiens, UniProt P41162-2 1-143)
T7 sequence: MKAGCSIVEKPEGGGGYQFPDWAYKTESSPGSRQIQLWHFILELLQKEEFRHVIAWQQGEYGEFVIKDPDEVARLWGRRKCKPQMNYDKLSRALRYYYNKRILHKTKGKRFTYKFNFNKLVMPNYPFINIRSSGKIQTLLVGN
How it was run: as §1

ETV6 = ETV6 (Homo sapiens, UniProt P41212 1-452)
Chain of ETV6 (P41212 whole entry): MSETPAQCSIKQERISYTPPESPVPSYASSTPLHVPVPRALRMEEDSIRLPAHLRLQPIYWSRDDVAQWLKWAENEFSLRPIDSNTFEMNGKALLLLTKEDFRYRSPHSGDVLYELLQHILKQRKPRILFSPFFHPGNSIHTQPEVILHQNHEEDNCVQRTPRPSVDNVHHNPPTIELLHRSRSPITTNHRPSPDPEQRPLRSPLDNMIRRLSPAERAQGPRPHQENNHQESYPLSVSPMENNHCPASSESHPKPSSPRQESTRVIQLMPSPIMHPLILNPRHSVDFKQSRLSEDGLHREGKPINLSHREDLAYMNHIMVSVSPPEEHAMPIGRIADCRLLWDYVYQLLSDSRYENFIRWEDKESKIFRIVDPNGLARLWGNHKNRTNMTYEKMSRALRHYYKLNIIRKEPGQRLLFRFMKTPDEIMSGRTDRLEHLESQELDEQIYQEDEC
How it was run: as §1

Row | Sequence | binding signal (ERF) | binding signal (ETV3L) | binding signal (ETS2) | binding signal (SPDEF) | binding signal (ETV7) | binding signal (ELF5) | binding signal (ETV3) | binding signal (ETV6)
1 | TCCATC | 1.17 fold enrichment (6-mer frequency, TF over GST control) | 1.31 fold enrichment (6-mer frequency, TF over GST control) | 1.2 fold enrichment (6-mer frequency, TF over GST control) | 1.3 fold enrichment (6-mer frequency, TF over GST control) | 1.2 fold enrichment (6-mer frequency, TF over GST control) | 1.17 fold enrichment (6-mer frequency, TF over GST control) | 1.22 fold enrichment (6-mer frequency, TF over GST control) | 1.13 fold enrichment (6-mer frequency, TF over GST control)
2 | ACCCCA | 1.08 fold enrichment (6-mer frequency, TF over GST control) | 1.09 fold enrichment (6-mer frequency, TF over GST control) | 1.15 fold enrichment (6-mer frequency, TF over GST control) | 1.02 fold enrichment (6-mer frequency, TF over GST control) | 1.06 fold enrichment (6-mer frequency, TF over GST control) | 1.04 fold enrichment (6-mer frequency, TF over GST control) | 1.09 fold enrichment (6-mer frequency, TF over GST control) | 1.02 fold enrichment (6-mer frequency, TF over GST control)
3 | CGATAG | 1.17 fold enrichment (6-mer frequency, TF over GST control) | 1.07 fold enrichment (6-mer frequency, TF over GST control) | 1.07 fold enrichment (6-mer frequency, TF over GST control) | 1.03 fold enrichment (6-mer frequency, TF over GST control) | 1.15 fold enrichment (6-mer frequency, TF over GST control) | 1.02 fold enrichment (6-mer frequency, TF over GST control) | 1.17 fold enrichment (6-mer frequency, TF over GST control) | 1.11 fold enrichment (6-mer frequency, TF over GST control)
4 | AACCAT | 1.07 fold enrichment (6-mer frequency, TF over GST control) | 1.16 fold enrichment (6-mer frequency, TF over GST control) | 1.12 fold enrichment (6-mer frequency, TF over GST control) | 1.11 fold enrichment (6-mer frequency, TF over GST control) | 1.15 fold enrichment (6-mer frequency, TF over GST control) | 1.08 fold enrichment (6-mer frequency, TF over GST control) | 1.16 fold enrichment (6-mer frequency, TF over GST control) | 1.13 fold enrichment (6-mer frequency, TF over GST control)
5 | ATGTGG | 1.15 fold enrichment (6-mer frequency, TF over GST control) | 1.16 fold enrichment (6-mer frequency, TF over GST control) | 1.18 fold enrichment (6-mer frequency, TF over GST control) | 1.05 fold enrichment (6-mer frequency, TF over GST control) | 1.08 fold enrichment (6-mer frequency, TF over GST control) | 1.15 fold enrichment (6-mer frequency, TF over GST control) | 1.19 fold enrichment (6-mer frequency, TF over GST control) | 1.2 fold enrichment (6-mer frequency, TF over GST control)
6 | TTACTG | 1.2 fold enrichment (6-mer frequency, TF over GST control) | 1.04 fold enrichment (6-mer frequency, TF over GST control) | 1.09 fold enrichment (6-mer frequency, TF over GST control) | 1.07 fold enrichment (6-mer frequency, TF over GST control) | 1.14 fold enrichment (6-mer frequency, TF over GST control) | 1.02 fold enrichment (6-mer frequency, TF over GST control) | 1.21 fold enrichment (6-mer frequency, TF over GST control) | 1.17 fold enrichment (6-mer frequency, TF over GST control)
7 | CCTCAA | 1.32 fold enrichment (6-mer frequency, TF over GST control) | 1.58 fold enrichment (6-mer frequency, TF over GST control) | 1.39 fold enrichment (6-mer frequency, TF over GST control) | 1.38 fold enrichment (6-mer frequency, TF over GST control) | 1.27 fold enrichment (6-mer frequency, TF over GST control) | 1.52 fold enrichment (6-mer frequency, TF over GST control) | 1.48 fold enrichment (6-mer frequency, TF over GST control) | 1.42 fold enrichment (6-mer frequency, TF over GST control)
8 | TTCCAG | 1.09 fold enrichment (6-mer frequency, TF over GST control) | 1.09 fold enrichment (6-mer frequency, TF over GST control) | 1.12 fold enrichment (6-mer frequency, TF over GST control) | 1.04 fold enrichment (6-mer frequency, TF over GST control) | 1.16 fold enrichment (6-mer frequency, TF over GST control) | 1.18 fold enrichment (6-mer frequency, TF over GST control) | 1.06 fold enrichment (6-mer frequency, TF over GST control) | 1.15 fold enrichment (6-mer frequency, TF over GST control)
9 | CTCCTG | 1.49 fold enrichment (6-mer frequency, TF over GST control) | 1.72 fold enrichment (6-mer frequency, TF over GST control) | 1.86 fold enrichment (6-mer frequency, TF over GST control) | 1.6 fold enrichment (6-mer frequency, TF over GST control) | 1.64 fold enrichment (6-mer frequency, TF over GST control) | 1.6 fold enrichment (6-mer frequency, TF over GST control) | 1.43 fold enrichment (6-mer frequency, TF over GST control) | 1.59 fold enrichment (6-mer frequency, TF over GST control)
10 | ATACCA | 1.06 fold enrichment (6-mer frequency, TF over GST control) | 1.08 fold enrichment (6-mer frequency, TF over GST control) | 1.06 fold enrichment (6-mer frequency, TF over GST control) | 1 fold enrichment (6-mer frequency, TF over GST control) | 1.02 fold enrichment (6-mer frequency, TF over GST control) | 1.03 fold enrichment (6-mer frequency, TF over GST control) | – | 1.01 fold enrichment (6-mer frequency, TF over GST control)
11 | ACTCGA | 1.33 fold enrichment (6-mer frequency, TF over GST control) | 1.3 fold enrichment (6-mer frequency, TF over GST control) | 1.33 fold enrichment (6-mer frequency, TF over GST control) | 1.29 fold enrichment (6-mer frequency, TF over GST control) | 1.28 fold enrichment (6-mer frequency, TF over GST control) | 1.22 fold enrichment (6-mer frequency, TF over GST control) | 1.27 fold enrichment (6-mer frequency, TF over GST control) | 1.27 fold enrichment (6-mer frequency, TF over GST control)
12 | GAAAAC | 1.11 fold enrichment (6-mer frequency, TF over GST control) | 1.13 fold enrichment (6-mer frequency, TF over GST control) | 1.11 fold enrichment (6-mer frequency, TF over GST control) | 1.07 fold enrichment (6-mer frequency, TF over GST control) | 1.13 fold enrichment (6-mer frequency, TF over GST control) | 1.16 fold enrichment (6-mer frequency, TF over GST control) | – | 1.06 fold enrichment (6-mer frequency, TF over GST control)
13 | TCGAAT | 1.13 fold enrichment (6-mer frequency, TF over GST control) | 1.09 fold enrichment (6-mer frequency, TF over GST control) | 1.06 fold enrichment (6-mer frequency, TF over GST control) | 1.09 fold enrichment (6-mer frequency, TF over GST control) | 1.23 fold enrichment (6-mer frequency, TF over GST control) | 1.02 fold enrichment (6-mer frequency, TF over GST control) | – | 1.13 fold enrichment (6-mer frequency, TF over GST control)
14 | CAAATC | 1.12 fold enrichment (6-mer frequency, TF over GST control) | 1.1 fold enrichment (6-mer frequency, TF over GST control) | 1.09 fold enrichment (6-mer frequency, TF over GST control) | 1.26 fold enrichment (6-mer frequency, TF over GST control) | 1.13 fold enrichment (6-mer frequency, TF over GST control) | 1.08 fold enrichment (6-mer frequency, TF over GST control) | – | 1.05 fold enrichment (6-mer frequency, TF over GST control)
15 | AACGTC | 1.01 fold enrichment (6-mer frequency, TF over GST control) | 1.03 fold enrichment (6-mer frequency, TF over GST control) | 1.14 fold enrichment (6-mer frequency, TF over GST control) | 1.11 fold enrichment (6-mer frequency, TF over GST control) | 1.11 fold enrichment (6-mer frequency, TF over GST control) | 1.1 fold enrichment (6-mer frequency, TF over GST control) | 1.07 fold enrichment (6-mer frequency, TF over GST control) | 1.05 fold enrichment (6-mer frequency, TF over GST control)
